The record followed here is article PMC8384837, “Expanding the binding specificity for RNA recognition by a PUF domain”.

What all share (assay): yeast three-hybrid, YBZ-1, SC-Leu-His + 0.5 mM 3-AT, 4 days
Conditions in all cases: tags: N-Gal4 AD-HA kept; label: inside an RPR1-promoter hybrid RNA with tandem MS2 sites; ssRNA

For one assay, the target named is PUM1 PUF domain R1-KGE (Homo sapiens, UniProt Q14671 828-1176, S863K;R864G;Q867E). The gist of the method: (§1)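 The interaction score is the log change in how often each variant appears, from input to selection. Frequencies came from PCR-amplified, Illumina-sequenced repeat regions of Pumilio-1 PUF domain libraries grown in strain YBZ-1 (LexA–MS2 coat fusion, HIS3 reporter) alongside matching RNA elements. Input plates were SC-Leu and selection plates were SC-Leu-His + 0.5 mM 3-AT, each for four days, and the log2 calculation used a pseudocount of 1 where a variant was absent.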

The next assay addresses PUM1 PUF domain R1-GWE (Homo sapiens, UniProt Q14671 828-1176, S863G;R864W;Q867E). The gist of the method: as §1
Another assay deals with PUM1 PUF domain R4-NPA (Homo sapiens, UniProt Q14671 828-1176, H972P;Q975A). The gist of the method:
as §1

Another assay has as its target PUM1 PUF domain R3-FSK (Homo sapiens, UniProt Q14671 828-1176, C935F;R936S;Q939K). In short, it runs like this:
as §1

Another assay has as its target PUM1 PUF domain R5-GRW (Homo sapiens, UniProt Q14671 828-1176, C1007G;Q1011W). In short, it runs like this:
as §1

For another assay, the target named is PUM1 PUF domain R5-GKN (Homo sapiens, UniProt Q14671 828-1176, C1007G;R1008K;Q1011N). The gist of the method: as §1
The target of another assay is PUM1 PUF domain R5-WHL (Homo sapiens, UniProt Q14671 828-1176, C1007W;R1008H;Q1011L). The gist of the method:
as §1

The next assay deals with T1, PUM1 PUF domain R6-SWV (Homo sapiens, UniProt Q14671 828-1176, N1043S;Y1044W;Q1047V).
T1 sequence: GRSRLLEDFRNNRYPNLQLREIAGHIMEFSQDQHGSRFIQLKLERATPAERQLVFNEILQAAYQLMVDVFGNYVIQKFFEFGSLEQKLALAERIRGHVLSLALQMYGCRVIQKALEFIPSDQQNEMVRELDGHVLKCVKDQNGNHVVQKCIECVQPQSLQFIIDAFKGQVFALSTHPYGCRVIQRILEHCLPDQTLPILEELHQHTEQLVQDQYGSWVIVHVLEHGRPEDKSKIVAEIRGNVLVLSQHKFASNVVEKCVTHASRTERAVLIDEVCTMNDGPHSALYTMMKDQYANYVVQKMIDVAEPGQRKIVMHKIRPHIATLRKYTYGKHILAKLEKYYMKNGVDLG
In short, it runs like this: as §1

Another assay has as its target T2, PUM1 PUF domain R6-LWA (Homo sapiens, UniProt Q14671 828-1176, N1043L;Y1044W;Q1047A).
T2 sequence: T1 sequence with S216L, V220A
In short, it runs like this: as §1

A further assay addresses T3, PUM1 PUF domain R6-WWG (Homo sapiens, UniProt Q14671 828-1176, N1043W;Y1044W;Q1047G).
T3 sequence: T1 sequence with S216W, V220G
In short, it runs like this:
as §1

The target in another assay is T4, PUM1 PUF domain R6-WWS (Homo sapiens, UniProt Q14671 828-1176, N1043W;Y1044W;Q1047S).
T4 sequence: T1 sequence with S216W, V220S
In short, it runs like this: as §1

In a further assay the target is T5, PUM1 PUF domain R6-MWG (Homo sapiens, UniProt Q14671 828-1176, N1043M;Y1044W;Q1047G).
T5 sequence: T1 sequence with S216M, V220G
In short, it runs like this:
as §1

A further assay concerns the target PUM1 PUF domain R4-CRL (Homo sapiens, UniProt Q14671 828-1176, N971C;H972R;Q975L). The gist of the method: as §1
The next assay concerns the target PUM1 PUF domain R3-TRH (Homo sapiens, UniProt Q14671 828-1176, C935T;Q939H). The gist of the method: as §1
The target of a further assay is PUM1 PUF domain R8-HWI (Homo sapiens, UniProt Q14671 828-1176, N1122H;Y1123W;Q1126I). The gist of the method: as §1
The target in the next assay is PUM1 PUF domain R1-RAN (Homo sapiens, UniProt Q14671 828-1176, S863R;R864A;Q867N). In short, it runs like this: as §1
Another assay addresses PUM1 PUF domain R2-LLY (Homo sapiens, UniProt Q14671 828-1176, N899L;Y900L;Q903Y). The gist of the method: as §1
A further assay has as its target PUM1 PUF domain R3-VFF (Homo sapiens, UniProt Q14671 828-1176, C935V;R936F;Q939F). In short, it runs like this: as §1
The next assay addresses PUM1 PUF domain R1-KLR (Homo sapiens, UniProt Q14671 828-1176, S863K;R864L;Q867R). The gist of the method: as §1
For a further assay, the target named is PUM1 PUF domain R1-KRY (Homo sapiens, UniProt Q14671 828-1176, S863K;Q867Y). In short, it runs like this: as §1

Where a chain is given by its changes, count along the chain named.

Chain of PUM1 PUF domain R4-NPA (Q14671 828-1176 H972P/Q975A): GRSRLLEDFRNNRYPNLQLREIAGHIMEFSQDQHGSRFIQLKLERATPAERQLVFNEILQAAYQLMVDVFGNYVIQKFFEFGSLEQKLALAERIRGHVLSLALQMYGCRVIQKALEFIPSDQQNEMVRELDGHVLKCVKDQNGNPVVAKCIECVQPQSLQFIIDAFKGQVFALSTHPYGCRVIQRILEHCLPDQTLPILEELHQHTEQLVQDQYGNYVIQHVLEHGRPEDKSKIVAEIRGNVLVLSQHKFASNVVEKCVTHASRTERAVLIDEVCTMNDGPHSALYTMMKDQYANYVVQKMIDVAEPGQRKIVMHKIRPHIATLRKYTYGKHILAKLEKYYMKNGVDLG

With “GGCUAGAACUAGUGGAUCCCCCGGCGCCCGGCGGCUCGAGCCCGGGUAAGUGUAAAUGGUCUGCAUGCCGCCGGGCGCCAUGCCUGCAGGUCGACUCUAGAAAACAUG”, the binding signal is 1.9 log2 enrichment (interaction score) with PUM1 PUF domain R1-KGE and 2.61 log2 enrichment (interaction score) with PUM1 PUF domain R1-GWE.

Consider “GGCUAGAACUAGUGGAUCCCCCGGCGCCCGGCGGCUCGAGCCCGGGUAAGUGUACAUAGUCUGCAUGCCGCCGGGCGCCAUGCCUGCAGGUCGACUCUAGAAAACAUG”, for which, in the assay with PUM1 PUF domain R4-NPA, the binding signal is 0.72 log2 enrichment (interaction score).

Take “GGCUAGAACUAGUGGAUCCCCCGGCGCCCGGCGGCUCGAGCCCGGGUAAGUGUAAGUAGUCUGCAUGCCGCCGGGCGCCAUGCCUGCAGGUCGACUCUAGAAAACAUG”: the binding signal in the assay with PUM1 PUF domain R3-FSK is 4.08 log2 enrichment (interaction score).

In the case of “GGCUAGAACUAGUGGAUCCCCCGGCGCCCGGCGGCUCGAGCCCGGGUAAGUGUUAAUAGUCUGCAUGCCGCCGGGCGCCAUGCCUGCAGGUCGACUCUAGAAAACAUG”, the binding signal with PUM1 PUF domain R5-GRW is 4.05 log2 enrichment (interaction score); with PUM1 PUF domain R5-GKN it was 3.34 log2 enrichment (interaction score).

As for “GGCUAGAACUAGUGGAUCCCCCGGCGCCCGGCGGCUCGAGCCCGGGUAAGUGUGAAUAGUCUGCAUGCCGCCGGGCGCCAUGCCUGCAGGUCGACUCUAGAAAACAUG”, the binding signal with PUM1 PUF domain R5-WHL is 7.53 log2 enrichment (interaction score).

For the sequence “GGCUAGAACUAGUGGAUCCCCCGGCGCCCGGCGGCUCGAGCCCGGGUAAGUGAAAAUAGUCUGCAUGCCGCCGGGCGCCAUGCCUGCAGGUCGACUCUAGAAAACAUG”, the binding signal with PUM1 PUF domain R6-SWV is 2.26 log2 enrichment (interaction score); with PUM1 PUF domain R6-LWA it was 3.04 log2 enrichment (interaction score); in the assay with PUM1 PUF domain R6-WWG, 2.56 log2 enrichment (interaction score).

With “GGCUAGAACUAGUGGAUCCCCCGGCGCCCGGCGGCUCGAGCCCGGGUAAGUGUAAAUAGUCUGCAUGCCGCCGGGCGCCAUGCCUGCAGGUCGACUCUAGAAAACAUG”, the binding signal in the assay with PUM1 PUF domain R6-SWV is 1.05 log2 enrichment (interaction score); with PUM1 PUF domain R6-WWS, 3.36 log2 enrichment (interaction score); with PUM1 PUF domain R6-MWG, 3.83 log2 enrichment (interaction score); in the assay with PUM1 PUF domain R4-CRL, 5.64 log2 enrichment (interaction score); in the assay with PUM1 PUF domain R5-GRW, 2.31 log2 enrichment (interaction score); with PUM1 PUF domain R6-LWA, 4.92 log2 enrichment (interaction score). Also, the binding signal was 4.79 log2 enrichment (interaction score) with PUM1 PUF domain R6-WWG, 4.48 log2 enrichment (interaction score) with PUM1 PUF domain R3-TRH, 1.59 log2 enrichment (interaction score) with PUM1 PUF domain R4-NPA and 3.85 log2 enrichment (interaction score) in the assay with PUM1 PUF domain R8-HWI.

For the sequence “GGCUAGAACUAGUGGAUCCCCCGGCGCCCGGCGGCUCGAGCCCGGGUAAGUGUCAAUAGUCUGCAUGCCGCCGGGCGCCAUGCCUGCAGGUCGACUCUAGAAAACAUG”, the binding signal with PUM1 PUF domain R5-WHL was 2.9 log2 enrichment (interaction score); with PUM1 PUF domain R5-GKN, 1.57 log2 enrichment (interaction score).

Turning to “GGCUAGAACUAGUGGAUCCCCCGGCGCCCGGCGGCUCGAGCCCGGGUAAGUGUAAAUCGUCUGCAUGCCGCCGGGCGCCAUGCCUGCAGGUCGACUCUAGAAAACAUG”, in the assay with PUM1 PUF domain R1-RAN, the binding signal is 3.89 log2 enrichment (interaction score).

In the case of “GGCUAGAACUAGUGGAUCCCCCGGCGCCCGGCGGCUCGAGCCCGGGUAAGUGUAAAGAGUCUGCAUGCCGCCGGGCGCCAUGCCUGCAGGUCGACUCUAGAAAACAUG”, in the assay with PUM1 PUF domain R2-LLY, the binding signal was 2.22 log2 enrichment (interaction score).

In the case of “GGCUAGAACUAGUGGAUCCCCCGGCGCCCGGCGGCUCGAGCCCGGGUAAGUGUAUAUAGUCUGCAUGCCGCCGGGCGCCAUGCCUGCAGGUCGACUCUAGAAAACAUG”, the binding signal with PUM1 PUF domain R4-NPA is 4 log2 enrichment (interaction score).

Turning to “GGCUAGAACUAGUGGAUCCCCCGGCGCCCGGCGGCUCGAGCCCGGGUAAGUGUAAUUAGUCUGCAUGCCGCCGGGCGCCAUGCCUGCAGGUCGACUCUAGAAAACAUG”, the binding signal is 1.56 log2 enrichment (interaction score) in the assay with PUM1 PUF domain R3-TRH and 4.71 log2 enrichment (interaction score) with PUM1 PUF domain R3-VFF.

For “GGCUAGAACUAGUGGAUCCCCCGGCGCCCGGCGGCUCGAGCCCGGGUAAGUGUAAAUUGUCUGCAUGCCGCCGGGCGCCAUGCCUGCAGGUCGACUCUAGAAAACAUG”, the binding signal with PUM1 PUF domain R1-KGE is 4.18 log2 enrichment (interaction score); in the assay with PUM1 PUF domain R1-RAN, 3.21 log2 enrichment (interaction score); with PUM1 PUF domain R1-KLR it was 4.29 log2 enrichment (interaction score); with PUM1 PUF domain R1-KRY it was 3.65 log2 enrichment (interaction score).
